Source: PubChem BioAssay (NCI)
Compounds without any hit were thinned out: in the full panel of roughly 83,000, 20% have a hit.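 Interpretation: 100, growth as untreated; towards 0, rising growth inhibition; 0, no net growth; 0 to -100, cell death. Compounds scoring below 10 were considered active.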 The source made the active and inactive calls.

Tested on: EKVX NSCLC
Assay: NCI-60 one-dose screen, 48 h (100 = growth as untreated, 0 = no growth, -100 = all killed)
Details: 10 µM unless noted
Description: Growth inhibition of the EKVX human Non-Small Cell Lung tumor cell line is measured as a screen for anti-cancer activity. Cells are grown in 96 well plates and exposed to the test compound for 48 hours. Compounds are tested at a single concentration, which is 10^-5 M for most compounds. The reported endpoint is percent growth (GI% or GIPRCNT), where numbers from 0 - 100% represent growth inhibition, and numbers from -100% - 0 represent cell death. For example, a value of 40 represents 60% growth inhibition. A value of 0 means no net growth occurred over the course of the experiment. A value of -40 indicates 40% of cells at the beginning of the experiment died by the end of the experiment. A value of -100 means all cells are dead at the end of the experiment.
NCI-60 Human Tumor Cell Lines Screen was performed using the standard one-dose NCI protocol, which is described in more detail at https://dtp.cancer.gov/discovery_development/nci-60/default.htm.
Compounds with GIPRCNT values below 10 were considered active. Activity score was based on GIPRCNT using the following formula: […]
Score is 0 for GIPRCNT values of 100 or above, 50 for GIPRCNT values of 0, and 100 for GIPRCNT values of -100.

| Compound | growth |
| --- | --- |
| Clc1ccc(-c2cnc3nonc3n2)s1 | 107% (inactive) |
| COc1cccc(NC(=O)OC(C)C)c1 | 94.7% (inactive) |
| CC(=O)OC[C@H]1O[C@@H](n2c(=O)cc(N)[nH]c2=O)C(OC(C)=O)[C@@H]1OC(C)=O (stereo not given in full) | 104% (inactive) |
| O=C1Nc2ccccc2/C1=C\c1nc(C2CCN(S(=O)(=O)c3ccc(F)cc3)CC2)n2ccccc12 | 63.3% (inactive) |
| O=C(/C=C/c1ccccc1Br)c1cccc(OCCCCOc2cccc(C(=O)/C=C/c3ccccc3Br)c2)c1 | 102% (inactive) |
| O=C(O)C(CCc1ccccc1)NCc1ccccc1 (stereo not given) | 102% (inactive) |
| CCN(CC)CC(=O)Nc1c(C)cc(C(=O)NN)cc1C | 102% (inactive) |
| C=CCN1C(=O)/C(=c2\sc3n(c2=O)C2C(NN=3)N(CC)C(=O)N2CC)c2ccccc21 (stereo not given) | 37.3% (inactive) |
| COc1cc(CN(CCC(O)N2CCCC2=O)Cc2ccc3c(c2)OCO3)cc(OC)c1OC (stereo not given) | 107% (inactive) |
| Cc1ccc(Nc2cccc3ccccc23)cc1 | 101% (inactive) |
| O=C1Nc2ccc(Cl)cc2/C1=C\c1c(-c2ccc(F)cc2)nc2ccccn12 | 33.8% (inactive) |
| CN(C)c1nc(-c2ccco2)n2nc(-c3ccc(Cl)cc3)cc2n1 | 84.2% (inactive) |
| CN(C)c1ccc(C2(Cl)c3ccccc3N(C)c3ccccc32)cc1 | 47.8% (inactive) |
| CC(=O)Nc1c(Br)cc2c(c1Br)Cc1cc(Br)ccc1-2 | 55.3% (inactive) |
| COc1cc(OC)c(Cl)cc1N | 118% (inactive) |
| C=C(c1ccc(C(=O)NCCCn2ccnc2)cc1)c1cc2c(cc1C)C(C)(C)CCC2(C)C | 27.1% (inactive) |
| COc1nccc2c(Sc3ccccc3)nc(N)nc12 | 117% (inactive) |
| Cc1ccc2c(C)c3c(ccc4ccccc43)c[n+]2c1 | 44.1% (inactive) |
| Cc1nn(-c2cccc(Cl)c2)c(C)c1N=Nc1ccc(Br)cc1 | 87.5% (inactive) |
| CN1C(=O)N(C)C2C1NN=c1s/c(=C\c3ccc(Br)cc3)c(=O)n12 (stereo not given) | 50% (inactive) |

| Compound | growth |
| --- | --- |
| NC(N)=N/N=C/c1ccc(Cl)cc1 | 64.2% (inactive) |
| CN(C)CCCN1c2ccccc2CCc2ccccc21 | 107% (inactive) |
| Cc1c(C(N)=O)sc2ncn(CC(=O)NN=C3CCCCC3)c(=O)c12 | 96.6% (inactive) |
| O=C1CCCN1C1CCN2CCCc3cccc1c32 (stereo not given) | 102% (inactive) |
| CCOC(=O)C1C(=O)C=C(c2cc(OC)c(OC)c(OC)c2)CC1c1sc(N(C)Cc2ccccc2)nc1Cl (stereo not given) | 63.3% (inactive) |
| CS(=O)(=O)c1ccc(Cl)c([N+](=O)[O-])c1 | 104% (inactive) |
| Clc1cc2nc(-c3ccccc3)c(-c3ccccc3)nc2cc1Cl | 82.6% (inactive) |
| COc1cc(-c2nn(C(=O)NCCN3CCN(C)CC3)cc2-c2ccncc2)ccc1Cl | 46.9% (inactive) |
| Nc1nc(N)c2cc(NCc3ccc(Cl)c(Cl)c3)ccc2n1 | -78.8% (active) |
| COc1ccc(C(=O)OC2C(OC3C(O)COC(O[C@H]4C[C@H]5[C@@H]6CC=C7C[C@@H](O)CC[C@]7(C)[C@H]6CC[C@]5(C)[C@H]4[C@H](C)C(=O)CCC(C)C)C3OC(C)=O)OCC(O)C2O)cc1 (stereo not given in full) | 7.53% (active) |
| O=C(Nc1cccc(Cl)c1)Nc1ccccc1Cl | 72.1% (inactive) |
| CCC(=O)NC1=C(Cl)C(=O)C(NC(=O)CC)=C(Cl)C1=O | 129% (inactive) |
| COc1ccc2c(c1)N(Cc1ccc(Cl)cc1)CCC2N1CCCC1=O (stereo not given) | 36.9% (inactive) |
| COc1cc(Cl)cc(-c2nn(C(=O)NCCN3CCOCC3)cc2-c2ccncc2)c1 | 93.4% (inactive) |
| CCCCCCCC/C=C\CCCCCCCC(=O)OCCCCCC | 84.9% (inactive) |
| COc1cc(NC(=O)CSc2nc3ccc(Cl)cc3c(=O)n2-c2ccccc2)cc(OC)c1OC | 76.4% (inactive) |
| CC(C)(CCc1ccccn1)C(=O)CCCc1ccccn1 | 105% (inactive) |
| S=C(Nc1ccc(Cl)cc1)Nc1ccc(Cl)cc1 (tested in a mixture with another compound) | -4.98% (active) |
| COc1cc([N+](=O)[O-])cc(OC)c1OC | 104% (inactive) |
| O=C(c1ccccc1)C1OC1C(=O)c1ccccc1 (stereo not given) | 81.3% (inactive) |
